Assay results from ChEMBL document CHEMBL1961873, “Compounds: GSK PKIS; Assays: Nanosyn kinase panel” (2012).

Columns and labels:
[1] = target: Casein kinase I isoform gamma-2 (Homo sapiens) (UniProt P78368); details: at 1 µM
[2] = target: Casein kinase I isoform gamma-3 (Homo sapiens) (UniProt Q9Y6M4); details: at 0.1 µM
[3] = target: Casein kinase I isoform gamma-3 (Homo sapiens) (UniProt Q9Y6M4); details: at 1 µM
[4] = target: Cyclin-dependent kinase 1 (Homo sapiens) (UniProt P06493); details: at 0.1 µM
Sequence of Cyclin-dependent kinase 1 (Homo sapiens) (P06493 whole entry, looked up): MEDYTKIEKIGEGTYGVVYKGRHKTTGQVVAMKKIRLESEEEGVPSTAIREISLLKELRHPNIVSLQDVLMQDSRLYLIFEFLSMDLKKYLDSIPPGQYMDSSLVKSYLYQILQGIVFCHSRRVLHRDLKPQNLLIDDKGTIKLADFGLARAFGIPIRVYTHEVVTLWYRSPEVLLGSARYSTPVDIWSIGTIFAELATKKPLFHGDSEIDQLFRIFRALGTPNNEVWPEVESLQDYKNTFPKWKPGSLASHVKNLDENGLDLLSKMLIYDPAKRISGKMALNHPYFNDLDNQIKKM

[5] = target: Cyclin-dependent kinase 1 (Homo sapiens) (UniProt P06493); details: at 1 µM
[6] = target: Cyclin-dependent kinase 2 (Homo sapiens) (UniProt P24941); details: at 0.1 µM
[7] = target: Cyclin-dependent kinase 2 (Homo sapiens) (UniProt P24941); details: at 1 µM
[8] = target: Cyclin-dependent kinase 2 (Homo sapiens) (UniProt P24941); details: at 0.1 µM; remark: listed apart in the source
[9] = target: Cyclin-dependent kinase 2 (Homo sapiens) (UniProt P24941); details: at 1 µM; remark: listed apart in the source
[10] = target: T1, CDK3/Cyclin E (Homo sapiens) (UniProt P24864+Q00526); details: at 0.1 µM
T1 sequence (P24864 whole entry, looked up): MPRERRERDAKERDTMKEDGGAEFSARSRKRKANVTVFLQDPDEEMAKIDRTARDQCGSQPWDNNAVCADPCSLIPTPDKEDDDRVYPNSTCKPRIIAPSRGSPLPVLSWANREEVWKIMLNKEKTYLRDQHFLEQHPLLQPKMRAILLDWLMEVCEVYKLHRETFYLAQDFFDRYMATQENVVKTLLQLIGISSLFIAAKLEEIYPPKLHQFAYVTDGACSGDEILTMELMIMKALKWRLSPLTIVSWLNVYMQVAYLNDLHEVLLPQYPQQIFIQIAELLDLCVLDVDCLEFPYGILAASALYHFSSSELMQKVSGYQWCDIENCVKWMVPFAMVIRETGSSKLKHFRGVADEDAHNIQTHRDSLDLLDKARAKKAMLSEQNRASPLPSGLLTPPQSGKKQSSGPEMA
T1 sequence (Q00526 whole entry, looked up): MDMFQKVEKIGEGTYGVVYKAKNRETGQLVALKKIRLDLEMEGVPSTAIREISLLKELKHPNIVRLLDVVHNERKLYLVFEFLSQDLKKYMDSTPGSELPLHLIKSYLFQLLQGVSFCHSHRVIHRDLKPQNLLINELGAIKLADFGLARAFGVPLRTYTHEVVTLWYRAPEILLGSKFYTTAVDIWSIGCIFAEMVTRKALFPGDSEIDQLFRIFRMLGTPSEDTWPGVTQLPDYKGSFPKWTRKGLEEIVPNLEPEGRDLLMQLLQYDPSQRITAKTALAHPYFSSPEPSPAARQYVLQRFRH

[11] = target: T1, CDK3/Cyclin E (Homo sapiens); details: at 1 µM
[12] = target: Cyclin-dependent kinase 4 (Homo sapiens) (UniProt P11802); details: at 0.1 µM
Sequence of Cyclin-dependent kinase 4 (Homo sapiens) (P11802 whole entry): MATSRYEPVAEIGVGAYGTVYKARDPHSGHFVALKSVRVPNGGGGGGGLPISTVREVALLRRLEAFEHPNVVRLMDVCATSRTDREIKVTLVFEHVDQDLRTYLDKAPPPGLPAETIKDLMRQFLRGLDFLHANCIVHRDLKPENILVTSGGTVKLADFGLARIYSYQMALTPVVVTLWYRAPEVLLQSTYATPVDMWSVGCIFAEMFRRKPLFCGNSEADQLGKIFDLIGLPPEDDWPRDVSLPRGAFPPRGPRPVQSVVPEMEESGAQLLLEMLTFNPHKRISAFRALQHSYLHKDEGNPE

[13] = target: Cyclin-dependent kinase 4 (Homo sapiens) (UniProt P11802); details: at 1 µM
[14] = target: Cyclin-dependent kinase 5 (Homo sapiens) (UniProt Q00535); details: at 0.1 µM
Sequence of Cyclin-dependent kinase 5 (Homo sapiens) (Q00535 whole entry, looked up): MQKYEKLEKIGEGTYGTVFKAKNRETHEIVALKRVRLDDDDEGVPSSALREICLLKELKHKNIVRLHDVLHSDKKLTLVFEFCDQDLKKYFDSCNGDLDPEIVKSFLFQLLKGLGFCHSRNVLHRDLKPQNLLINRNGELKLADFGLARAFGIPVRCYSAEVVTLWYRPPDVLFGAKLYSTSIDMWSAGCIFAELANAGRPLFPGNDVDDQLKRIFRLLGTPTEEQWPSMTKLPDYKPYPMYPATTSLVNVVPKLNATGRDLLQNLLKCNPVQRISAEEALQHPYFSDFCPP

[15] = target: Cyclin-dependent kinase 5 (Homo sapiens) (UniProt Q00535); details: at 1 µM
[16] = target: Cyclin-dependent kinase 6 (Homo sapiens) (UniProt Q00534); details: at 0.1 µM
Sequence of Cyclin-dependent kinase 6 (Homo sapiens) (Q00534 whole entry): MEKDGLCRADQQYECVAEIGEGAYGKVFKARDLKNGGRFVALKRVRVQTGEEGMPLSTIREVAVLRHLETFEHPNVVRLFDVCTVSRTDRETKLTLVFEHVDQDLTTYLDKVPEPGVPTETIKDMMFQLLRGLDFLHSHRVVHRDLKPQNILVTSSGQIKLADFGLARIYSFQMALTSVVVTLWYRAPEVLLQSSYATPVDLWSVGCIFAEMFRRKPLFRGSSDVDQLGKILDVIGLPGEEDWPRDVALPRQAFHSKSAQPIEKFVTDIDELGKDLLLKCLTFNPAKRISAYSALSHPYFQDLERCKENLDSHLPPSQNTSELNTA

[17] = target: Cyclin-dependent kinase 6 (Homo sapiens) (UniProt Q00534); details: at 1 µM
[18] = target: Dual specificity protein kinase CLK2 (Homo sapiens) (UniProt P49760); details: at 0.1 µM
Sequence of Dual specificity protein kinase CLK2 (Homo sapiens) (P49760 whole entry, looked up): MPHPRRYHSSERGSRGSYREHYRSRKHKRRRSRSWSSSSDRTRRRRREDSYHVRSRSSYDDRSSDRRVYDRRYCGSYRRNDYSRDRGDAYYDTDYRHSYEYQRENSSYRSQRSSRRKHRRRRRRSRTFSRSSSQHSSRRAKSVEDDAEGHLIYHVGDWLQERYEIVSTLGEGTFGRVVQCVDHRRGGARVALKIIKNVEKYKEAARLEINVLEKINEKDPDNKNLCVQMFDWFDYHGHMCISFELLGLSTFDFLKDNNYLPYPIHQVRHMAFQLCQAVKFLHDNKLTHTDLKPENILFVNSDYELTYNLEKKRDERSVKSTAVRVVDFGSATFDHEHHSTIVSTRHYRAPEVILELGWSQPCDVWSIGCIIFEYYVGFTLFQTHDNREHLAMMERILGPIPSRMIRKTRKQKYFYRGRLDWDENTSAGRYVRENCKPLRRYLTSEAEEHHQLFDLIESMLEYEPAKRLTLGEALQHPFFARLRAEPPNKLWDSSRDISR

[19] = target: Dual specificity protein kinase CLK2 (Homo sapiens) (UniProt P49760); details: at 1 µM
[20] = target: Dual specificity protein kinase CLK3 (Homo sapiens) (UniProt P49761); details: at 0.1 µM
Sequence of Dual specificity protein kinase CLK3 (Homo sapiens) (P49761 whole entry, looked up): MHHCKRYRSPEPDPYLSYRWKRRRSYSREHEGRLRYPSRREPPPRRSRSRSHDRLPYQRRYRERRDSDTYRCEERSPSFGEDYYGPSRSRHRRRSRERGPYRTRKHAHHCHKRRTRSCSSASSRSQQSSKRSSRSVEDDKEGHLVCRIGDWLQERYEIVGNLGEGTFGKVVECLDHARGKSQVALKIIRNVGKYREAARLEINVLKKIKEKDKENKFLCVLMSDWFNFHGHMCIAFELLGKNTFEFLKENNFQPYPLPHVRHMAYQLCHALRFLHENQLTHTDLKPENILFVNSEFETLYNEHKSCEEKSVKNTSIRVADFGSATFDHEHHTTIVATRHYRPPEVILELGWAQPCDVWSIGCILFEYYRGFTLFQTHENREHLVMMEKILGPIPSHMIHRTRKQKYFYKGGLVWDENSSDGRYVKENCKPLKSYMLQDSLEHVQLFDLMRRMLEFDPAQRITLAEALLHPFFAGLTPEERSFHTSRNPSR

Sequence of Casein kinase I isoform gamma-3 (Homo sapiens) (Q9Y6M4 whole entry, looked up, canonical isoform): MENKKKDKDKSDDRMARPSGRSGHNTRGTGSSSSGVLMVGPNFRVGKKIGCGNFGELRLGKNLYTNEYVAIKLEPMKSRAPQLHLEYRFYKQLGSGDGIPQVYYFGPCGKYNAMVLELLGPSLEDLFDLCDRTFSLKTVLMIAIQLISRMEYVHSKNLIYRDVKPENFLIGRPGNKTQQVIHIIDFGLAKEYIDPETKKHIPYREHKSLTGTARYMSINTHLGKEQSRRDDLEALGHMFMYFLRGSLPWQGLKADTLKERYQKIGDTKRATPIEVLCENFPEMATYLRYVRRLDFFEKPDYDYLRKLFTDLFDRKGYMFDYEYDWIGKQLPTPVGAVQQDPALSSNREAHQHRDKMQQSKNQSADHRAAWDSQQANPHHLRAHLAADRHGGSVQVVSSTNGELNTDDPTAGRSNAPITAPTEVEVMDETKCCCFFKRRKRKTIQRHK
Sequence of Casein kinase I isoform gamma-2 (Homo sapiens) (P78368 whole entry, looked up, canonical isoform): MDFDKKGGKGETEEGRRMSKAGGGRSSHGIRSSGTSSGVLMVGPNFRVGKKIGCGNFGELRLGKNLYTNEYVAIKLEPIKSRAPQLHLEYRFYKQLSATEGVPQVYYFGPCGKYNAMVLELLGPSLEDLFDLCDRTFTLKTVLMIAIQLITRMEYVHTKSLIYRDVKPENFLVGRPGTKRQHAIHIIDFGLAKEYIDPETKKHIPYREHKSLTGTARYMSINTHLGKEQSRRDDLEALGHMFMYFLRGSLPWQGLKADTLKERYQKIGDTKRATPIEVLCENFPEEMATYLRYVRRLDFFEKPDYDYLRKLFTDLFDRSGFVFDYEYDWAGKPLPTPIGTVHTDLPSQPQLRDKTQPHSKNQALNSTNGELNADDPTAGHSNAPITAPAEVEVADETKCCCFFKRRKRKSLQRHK

SMILES	inhibition [1] [%]	inhibition [2] [%]	inhibition [3] [%]	inhibition [4] [%]	inhibition [5] [%]	inhibition [6] [%]	inhibition [7] [%]	inhibition [8] [%]	inhibition [9] [%]	inhibition [10] [%]	inhibition [11] [%]	inhibition [12] [%]	inhibition [13] [%]	inhibition [14] [%]	inhibition [15] [%]	inhibition [16] [%]	inhibition [17] [%]	inhibition [18] [%]	inhibition [19] [%]	inhibition [20] [%]
CC1=C(C(=O)Nc2ccc3[nH]nc(C)c3c2)C(c2ccc(C(F)(F)F)cc2)CC(=O)N1 (stereo not given)	3.14	2.16	2.2	1.96	6.87	2.54	6.05	2.66	6.67	0.4	1.51	4.22	7.29	2.58	6.22	7.14	10.2	1.85	9.04	2.28
Cn1c(-c2nonc2N)nc2cnccc21	3.42	1.53	2.15	1.15	4.4	2.01	11.2	3.69	11.6	6.05	2.12	1.95	3.9	1.09	7.18	-4.08	1.64	2.9	10.3	1
NC(=O)c1ccc2c(-c3ccnc(NCCCO)n3)c(-c3ccc(F)cc3)nn2c1	19.9	8.09	29	1.5	1.54	-0.03	1.7	3.22	4.45	2.38	-1.28	3.3	4.76	0.91	0.98	-6.31	1.97	2.88	2.32	0.97
COc1ccc2ncn(-c3cc(O[C@H](C)c4ccccc4C(F)(F)F)c(C(N)=O)s3)c2c1	-0.54	-1.87	0.68	0.65	3.45	1.04	0.96	-0.81	1.48	1.1	-1.57	0.47	2.89	0.13	1.21	-4.17	-1.08	0.34	5.08	-0.05
c1cnn2ncc(-c3ccnc(NCCCN4CCOCC4)n3)c2c1	5.14	1.77	4.33	1.53	13.9	1.1	5.75	5.32	5.99	0.96	-0.22	2.24	7.97	0.21	2.95	-1.7	2.95	1.77	6.81	0.39
CC1=C(C(=O)Nc2ccc3[nH]ncc3c2)C(c2ccc(F)cc2)N=C(c2ccc(C(F)(F)F)nc2)N1 (stereo not given)	2.44	0.89	1.64	-0.29	0.48	2.22	3.53	2.03	3.67	0.12	1.96	2.27	2.07	0.56	0.43	2.17	1.9	0.46	-0.11	1.34
